The list is not random: actives were taken first. Their share in the collection is about 2.9%.
MEKK2 mut-MEK5 = signal of MEK5 binding to mutant human MEKK2 PB1 domain; bead flow cytometry, Alexa488-MEK5 binding to MEKK2 mutant; percent response, % at 10 µM; hit rate 0.35% among 290,000; in the data active means percent response above about 24%, passing the limit was not always enough
dFosB act = mouse delta FosB homodimer activation | activation, % at 25 µM | AID 493131 | purified delta FosB, TAMRA-CDK5 oligo fluorescence polarization; percent of positive-control signal above neutral wells | hit rate 0.99% among 340,000;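 active means mean activation above about 17%, with every replicate also reaching it, limit read from the data, passing the limit was not always enough; inconclusive means only one of the two conditions met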
Target sequence (P13346 whole entry, looked up): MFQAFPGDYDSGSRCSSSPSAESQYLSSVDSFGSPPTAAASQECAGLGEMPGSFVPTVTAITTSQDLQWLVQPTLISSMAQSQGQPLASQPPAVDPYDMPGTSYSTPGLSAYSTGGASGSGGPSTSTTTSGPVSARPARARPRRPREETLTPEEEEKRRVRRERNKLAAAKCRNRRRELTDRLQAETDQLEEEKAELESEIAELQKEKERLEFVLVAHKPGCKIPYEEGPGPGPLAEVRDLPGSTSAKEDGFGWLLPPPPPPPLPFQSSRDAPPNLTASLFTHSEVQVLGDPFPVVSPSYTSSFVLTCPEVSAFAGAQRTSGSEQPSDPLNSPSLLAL
FID counter = fluorescent intercalator displacement, NS3 helicase counter-screen; inhibition, % at 7.9 µM; DNA fluorescent intercalator displacement, fluorescence; hit rate 0.17% among 290,000; in the data active means inhibition above about 37%;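 further: 0% = vehicle and 100% = reference compound; higher means more ethidium bromide displaced from hairpin DNA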
MEKK3 PB1 HTS = raises or lowers MEK5 binding to the human MEKK3 PB1 domain. Q99759. bead-based flow cytometry, Alexa488-MEK5 binding to MEKK3; actives lie on both sides; 0 = blocked by unlabeled MEK5, 100 = vehicle. binding response (% of control), % at 10 µM. hit rate 1.4% among 290,000. AID 1529;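 active means binding response more than 3 SD above or below the average of its plate-row segment, actives on both sides; inconclusive means wells at one plate position flagged as instrument error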;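 further: Alexa488 bead fluorescence after subtracting the streptavidin-only scavenger bead signal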
MEKK2 WT-MEK5 = raises or lowers MEK5 binding to wildtype human MEKK2 PB1 domain; Q9Y2U5; bead flow cytometry, Alexa488-MEK5 binding to MEKK2 WT; actives lie on both sides; binding response (% of control), % at 10 µM; hit rate 1.1% among 290,000; in the data active means binding response below about 67% or above about 130%; inconclusive means no clear call, values can overlap the other calls; inactive means in between
MEKK2wt confirm = raises or lowers MEK5 binding to wildtype human MEKK2, retest | shares compounds with MEKK3 PB1 HTS | bead flow cytometry, Alexa488-MEK5 binding to MEKK2 WT; actives lie on both sides | binding response (% of control), % at 10 µM | hit rate 2.4% among 5,900; in the data active means binding response below about 16% or above about 210%; inactive means in between
MEKK2mut confirm = signal of MEK5 binding to mutant human MEKK2, retest. shares compounds with MEKK3 PB1 HTS. bead flow cytometry, Alexa488-MEK5 binding to MEKK2 mutant. percent response, % at 10 µM. hit rate 2% among 5,900. AID 1893; in the data active means percent response mostly above about 71%, no sharp cut-off; inactive means mostly below about 38%;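 further: higher means compound restores mutant binding toward wildtype level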
MEKK3 confirm = confirmation of inhibitors of MEK5 binding to human MEKK3; shares compounds with MEKK3 PB1 HTS; bead flow cytometry, Alexa488-MEK5 binding to MEKK3; hits give low values; binding response (% of control), % at 10 µM; hit rate 1.8% among 5,900; AID 1894;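 active means binding response below 72% of control, or above a set upper limit, though filed actives all read lower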;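 further: 100% = DMSO only wells and 0% = binding blocked by excess unlabeled MEK5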
* = called active by the depositor; ? = inconclusive; · = not tested or not shown; [ ] = remark or other dose.

SMILES | MEKK2 mut-MEK5 | dFosB act | FID counter | MEKK3 PB1 HTS | MEKK2 WT-MEK5 | MEKK2wt confirm | MEKK2mut confirm | MEKK3 confirm
COc1ccc(COc2cc(-c3cccc(OC)c3)nc3ccc(NC(=O)c4ccc(C)cc4)cc23)cc1 | -1.0 | -0.2 | -5.7 | 1.0*[inhibitor] | 1.0*[inhibitor] | 96.0 | -2.0 | 105.0
O=C(CSc1ccc2ccccc2c1)Nc1ncccn1 | 2.0 | 8.0 | 1.1 | 100.0 | 102.0 | · | · | ·
CC(=O)Nc1ccc(S(=O)(=O)NCCNc2ccccc2[N+](=O)[O-])cc1 | 0.0 | -2.9 | 2.4 | 128.0* | 112.0 | 106.0 | -2.0 | 106.0
CC(C)=CCC/C(C)=C/CNC(=O)C[C@H]1C[C@H](C(=O)N2CCCCC2)[C@@]2(CCc3ccccc3)c3[nH]c4cc(CCC(=O)N(C)C)ccc4c3CCN2C1=O | · | 2.3 | · | · | · | · | · | ·
COc1cc(CCCN2C(=S)NC[C@@H]2c2ccccc2)cc(OC)c1OC | 0.0 | 1.9 | -18.3 | 80.0*[inhibitor] | 97.0 | 107.0 | 9.0 | 108.0
Fc1ccccc1OCCCCCCN1CCCC1 | 22.0 | 0.1 | 4.4 | 106.0 | 141.0* | 138.0 | 18.0 | 110.0
COc1ccc(SC[C@H](Cc2ccccc2)N2CCN(C)CCC2=O)cc1 | 4.0 | -6.0 | · | 120.0 | 143.0* | 117.0 | 20.0 | 107.0
CCN1CCN(Cc2ccc(NC(=O)c3ccc(C)c(NC(=O)c4cccc(-c5cn[nH]c(=O)c5)c4)c3)cc2C(F)(F)F)CC1 | 29.0* | ? | 40.5* | 108.0 | 169.0* | 143.0 | 20.0 | 99.0
CCC(CO)NCc1ccc(OCC(=O)Nc2cccc(C(F)(F)F)c2)c(OC)c1 (configuration not stated) | 0.0 | -34.4 | 19.5 | 100.0 | 101.0 | · | · | ·
CNC(=O)N(O)C1N(NC(=O)Nc2cccc3ccccc23)C(=S)SC1(C)C (configuration not stated) | 1.0 | -8.7 | 3.4 | 132.0* | 105.0 | 101.0 | 3.0 | 100.0
CC(Cc1ccccc1)NC(=O)/C=C/c1ccc([N+](=O)[O-])cc1 (configuration not stated) | 1.0 | -3.3 | 0.3 | 150.0* | 108.0 | 101.0 | -2.0 | 102.0
CCOc1cc(CNCCCN2CCOCC2)cc(Br)c1OCC(=O)Nc1cccc(C(F)(F)F)c1 | 31.0* | -55.5 | 36.7 | 103.0 | 162.0* | 175.0 | 46.0 | 110.0
CN(C(=O)c1ccccc1F)C(c1ccccc1)c1ccccc1 | -2.0 | -2.8 | -38.0 | 100.0 | 99.0 | · | · | ·
NC(=O)c1c(NC(=O)Cn2cc([N+](=O)[O-])cn2)sc2c1CCCC2 | 270.0* | 5.4 | -1.1 | 95.0 | · | 101.0 | 7.0 | 103.0
Cc1ccc2nc(N(CCCN(C)C)C(=O)c3ccc4c(c3)CCCC4)sc2c1 | 49.0 | 1.3 | 22.4 | 107.0 | 191.0* | 162.0 | 26.0 | 107.0
CCOc1ccc(-c2csc(Cn3c(CN4CCN(C)CC4)nc4ccccc4c3=O)n2)cc1 | 13.0 | -7.5 | 22.3 | 98.0 | 114.0 | · | · | ·
N#CCCNS(=O)(=O)c1ccc(C(=O)OCCCOC(=O)c2ccc(S(=O)(=O)NCCC#N)cc2)cc1 | -4.0 | -8.3 | -32.6 | 98.0 | 98.0 | · | · | ·
Cc1ccc(NC(=O)c2ccc(C)cc2)cc1 | · | 5.0 | · | · | · | · | · | ·
C=CCc1cccc(CNc2c(C)cc(C)cc2C)c1O | -6.0 | -3.9 | -2.6 | 70.0*[inhibitor] | 83.0 | 98.0 | -8.0 | 97.0
CCOC(=O)C1CCCN(C(=O)c2ccc3ncsc3c2)C1 (configuration not stated) | · | 2.1 | · | · | · | · | · | ·
CN1CCN(Cc2cc(Cl)c3cccnc3c2OC(=O)c2cccs2)CC1 | -1.0 | -18.3 | 1.6 | 72.0*[inhibitor] | 94.0 | 105.0 | -1.0 | 100.0
COc1ccccc1C1CC(c2ccccc2)=NN1S(=O)(=O)c1ccccc1 (configuration not stated) | 7.0 | -6.8 | -13.4 | 105.0 | 102.0 | · | · | ·
CC(=O)N1/C(=C/c2ccc(N(C)C)cc2)C(=O)c2ccccc21 | -12.0 | -4.1 | -17.3 | 55.0 | 36.0*[inhibitor] | 38.0 | -20.0 | 83.0
CC(C)N1CCN(Cc2ccsc2)CC1CCO (configuration not stated) | -5.0 | -3.0 | 1.0 | 82.0 | 91.0 | · | · | ·
O=Nc1c(O)[nH]c2c(F)cccc12 | -3.0 | 8.0 | -5.6 | 96.0 | 96.0 | · | · | ·
SMILES | MEKK2 mut-MEK5 | dFosB act | FID counter | MEKK3 PB1 HTS | MEKK2 WT-MEK5 | MEKK2wt confirm | MEKK2mut confirm | MEKK3 confirm
CC1(C)CC(=O)/C(=C(/O)Cc2ccccc2)C(=NCCc2ccccc2)C1 | -1.0 | -8.3 | -27.9 | 128.0* | 98.0 | 104.0 | -1.0 | 108.0
O=C(N/N=C\C=C\c1ccco1)c1cc(-c2ccc3ccccc3c2)n[nH]1 | 0.0 | -9.3 | -4.2 | 132.0* | 100.0 | 90.0 | -9.0 | 99.0
COc1ccc(C(=O)Nc2ccc(Br)cc2F)cc1S(=O)(=O)N1CCCC1 | · | -10.0 | · | · | · | · | · | ·
CCn1c(O)c(/C=C/C=C/C=Nc2ccccc2)sc1=S | -1.0 | -9.7 | -5.2 | 87.0 | 59.0*[inhibitor] | 84.0 | -7.0 | 93.0
COc1cc2c(cc1OC)C(c1ccc(-c3ccc(Cl)c(Cl)c3)o1)=NCC2 | 28.0 | 52.1* | -7.4 | 105.0 | 149.0* | 152.0 | 49.0 | 113.0
Cc1ccccc1Nc1cc(C)c2c(O)cccc2n1 | -7.0 | 1.8 | -4.9 | 57.0*[inhibitor] | 75.0 | 115.0 | 16.0 | 100.0
CC(C)NC(=O)C(=O)NNC(=O)C12CC3CC(CC(C3)C1)C2 | 24.0* | 5.3 | -1.2 | 110.0 | 103.0 | 107.0 | 0.0 | 102.0
COc1ccc(/C(C)=N/NC(=O)c2cc(-c3cccnc3)nc3ccccc23)cc1 | 0.0 | -4.5 | -4.9 | 147.0* | 110.0 | 129.0 | 27.0 | 121.0
O=C(Cn1ccc2ccccc2c1=O)NCCC(=O)NC1CCN(Cc2ccccc2)CC1 | 2.0 | 0.9 | 4.6 | 95.0 | 97.0 | · | · | ·
CCOc1ccc(N(CC(=O)Nc2cccc(Cl)c2)S(=O)(=O)c2c(C)noc2C)cc1 | 10.0 | -8.1 | -0.4 | 107.0 | 155.0* | 98.0 | -2.0 | 101.0
CCOc1ccc(OCCC(=O)OCC(=O)Nc2ccc(C)c(S(=O)(=O)N3CCCCC3)c2)cc1 | · | -13.0 | · | · | · | · | · | ·
Cc1nnc(N)s1 | -37.0 | -1.9 | -2.1 | 73.0*[inhibitor] | 82.0 | 101.0 | 0.0 | 101.0
O=C(O)C(Cc1cc(Cl)ccc1Cl)Sc1nc2ccccc2[nH]1 (configuration not stated) | 25.0 | 3.7 | -25.5 | 135.0* | 129.0 | 98.0 | -13.0 | 96.0
CCN(CC)CCN(C(=O)c1ccc([N+](=O)[O-])cc1)c1nc2ccc(OC)cc2s1 | 8.0 | -3.3 | 2.6 | 105.0 | 117.0 | · | · | ·
O=C(Nc1ccc(O)cc1)/C(=C\C=C\c1ccccc1)NC(=O)c1ccccc1 | -9.0 | 3.0 | -14.0 | 99.0 | 93.0 | · | · | ·

Compound activity (PubChem)
